# According to the supplement of paper PMC9254222:
# Whole data set: some 1,100 compounds, median “Renilla luciferase signal (cell health) relative to plate median” near 0.97, cut for the highest 2% near 1.6. The full list was thinned out, with the highest values kept by preference.
# Tested on: HEK293T (UBE3A T485A transfected, BAR Wnt reporter)
# Assay: Renilla luciferase signal (cell health) relative to plate median (fold (linear ratio)); higher = higher Renilla signal
# Settings: 24 h
# Summary of the method: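 HEK293T cells were grown in DMEM with 10% FBS at 37°C and 5% CO2, at 4500 cells/well in white 384-well plates. They were transfected with a BAR firefly luciferase Wnt reporter, TK-Renilla and an expression plasmid using Fugene 6. Four hours later, robots dosed the chemicals at 0.01–100 uM for 24 h, followed by Dual-Glo luciferase readout. Wnt activity (firefly/Renilla ratio) and cell health (raw Renilla) were median-centred per plate, averaged over four biological replicates.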
Compound,Renilla luciferase signal (concentration: 0.1 uM),Renilla luciferase signal (concentration: 1 uM),Renilla luciferase signal (concentration: 10 uM),Renilla luciferase signal (concentration: 100 uM),Renilla luciferase signal (concentration: 0.01 uM)
OC[C@H]1O[C@@H]2O[C@H]3[C@H](O)[C@@H](O)[C@@H](O[C@H]4[C@H](O)[C@@H](O)[C@@H](O[C@H]5[C@H](O)[C@@H](O)[C@@H](O[C@H]6[C@H](O)[C@@H](O)[C@@H](O[C@H]7[C@H](O)[C@@H](O)[C@@H](O[C@H]1[C@H](O)[C@H]2O)O[C@@H]7CO)O[C@@H]6CO)O[C@@H]5CO)O[C@@H]4CO)O[C@@H]3CO [alpha-Cyclodextrin],1.12,1.05,1.05,1.77,–
Cc1c(C)c2c(c(C)c1O)CCC(C)(COc1ccc(CC3SC(=O)NC3=O)cc1)O2 (stereo not drawn) [Troglitazone],0.923,0.982,0.892,0.0852,–
CCCCCCCCCCCCCCC [Pentadecane],0.808,0.899,0.973,1.16,–
O=c1[nH]c2cc([N+](=O)[O-])c([N+](=O)[O-])cc2[nH]c1=O,1.01,1.02,1.09,1.96,1.11
"Cc1ccc(C)c(O)c1 [2,5-Dimethylphenol]",1.01,0.973,1.14,1.28,–
O=C(O)c1ccc([N+](=O)[O-])cc1 [4-Nitrobenzoic acid],1.01,0.971,1.08,1.33,–
CC(=O)CC(c1ccccc1)c1c(O)c2ccccc2oc1=O (stereo not drawn) [Warfarin],1.16,0.923,0.762,1.24,–
CCCCCCCCCCCCN1CCCC1=O [1-Dodecyl-2-pyrrolidinone],0.846,0.856,0.929,0.883,–
Cc1cc(C=C2SC(=O)N(c3ccccc3)C2=O)c(C)n1-c1cccnc1,1.02,1.06,0.979,0.257,–
CCCCOC(=O)C(C)Oc1ccc(Oc2ccc(C(F)(F)F)cn2)cc1 (stereo not drawn) [Fluazifop-butyl],0.837,1.04,0.984,1.81,1.02
Cc1oc(-c2ccccc2)nc1CCOc1cccc2c1ccn2CCC(=O)O,0.873,0.846,0.748,0.478,–
CCc1nc(N)nc(N)c1-c1ccc(Cl)cc1 [Pyrimethamine],1.11,1.06,1.07,0.0813,–
CCSC(=O)N(CC(C)C)CC(C)C [Butylate],1.15,1.07,1.09,1.59,1.09
COc1cc(S(=O)(=O)[O-])c(C)cc1/N=N/c1c(O)ccc2cc(S(=O)(=O)[O-])ccc12.[Na+].[Na+],0.934,0.936,0.887,0.502,–
Fc1ccccc1[C@@H](F)CO[C@H]1CC[C@H](Nc2[nH]cnc3nncc2-3)CC1,1.06,1.09,0.996,0.148,–
